According to PubChem BioAssay (NCI):
This is part of a sample that, as a whole, favours compounds with a hit. Of some 83,000 tested, about 20% had one in any assay.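 Growth was measured after 48 h exposure to one concentration of compound in 96-well plates. Values under 10 count as active.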 A number with no mark means an inactive call. Calls of active or inactive are those of the source.

Experiments:
Test in all cases: NCI-60 one-dose screen, 48 h (100 = growth as untreated, 0 = no growth, -100 = all killed)
SK-MEL-2 melanoma = conditions: 10 µM unless noted
EKVX NSCLC = conditions: 10 µM unless noted
SN12C renal = conditions: 10 µM unless noted
UO-31 renal = conditions: 10 µM unless noted
TK-10 renal = conditions: 10 µM unless noted
A498 renal = conditions: 10 µM unless noted
CCRF-CEM leukemia = conditions: 10 µM unless noted
MOLT-4 leukemia = conditions: 10 µM unless noted
SR leukemia = conditions: 10 µM unless noted
RPMI-8226 leukemia = conditions: 10 µM unless noted
OVCAR-8 ovarian = conditions: 10 µM unless noted
OVCAR-5 ovarian = conditions: 10 µM unless noted
OVCAR-4 ovarian = conditions: 10 µM unless noted
SK-OV-3 ovarian = conditions: 10 µM unless noted
IGROV1 ovarian = conditions: 10 µM unless noted
OVCAR-3 ovarian = conditions: 10 µM unless noted
HS 578T breast = conditions: 10 µM unless noted
NCI/ADR-RES ovarian = conditions: 10 µM unless noted
ACHN renal = conditions: 10 µM unless noted
CAKI-1 renal = conditions: 10 µM

Compound | growth (SK-MEL-2 melanoma) | growth (EKVX NSCLC) | growth (SN12C renal) | growth (UO-31 renal) | growth (TK-10 renal) | growth (A498 renal) | growth (CCRF-CEM leukemia) | growth (MOLT-4 leukemia) | growth (SR leukemia) | growth (RPMI-8226 leukemia) | growth (OVCAR-8 ovarian) | growth (OVCAR-5 ovarian) | growth (OVCAR-4 ovarian) | growth (SK-OV-3 ovarian) | growth (IGROV1 ovarian) | growth (OVCAR-3 ovarian) | growth (HS 578T breast) | growth (NCI/ADR-RES ovarian) | growth (ACHN renal) | growth (CAKI-1 renal)
CC[C@@](C)(NC(=O)C(C)(C)NC(=O)[C@@H](NC(=O)[C@@H]1CCCN1C(=O)C(C)(C)NC(=O)[C@H](CC(C)C)NC(=O)CNC(=O)C(C)(C)NC(=O)[C@@H](NC(=O)C(C)(C)NC(=O)[C@H](CCC(N)=O)NC(=O)[C@H](C)NC(=O)C(C)(C)NC(=O)[C@H](C)NC(=O)C(C)(C)NC(=O)[C@H](C)NC(=O)C(C)(C)NC(C)=O)C(C)C)C(C)C)C(=O)N[C@@H](CCC(N)=O)C(=O)N[C@@H](CCC(N)=O)C(=O)N[C@H](CO)CC1CCCCC1 | -21.9% [5 µM] (active) | 65.6% [5 µM] | 9.8% [5 µM] (active) | 91.1% [5 µM] | 88.3% [5 µM] | 39.7% [5 µM] | 27.4% [5 µM] | 21% [5 µM] | 27.7% [5 µM] | -16.2% [5 µM] (active) | 87.7% [5 µM] | 19.9% [5 µM] | 58% [5 µM] | 18.5% [5 µM] | 42.1% [5 µM] | 19.2% [5 µM] | 46.6% [5 µM] | 101% [5 µM] |  | 
C=C1C(=O)O[C@@H]2C[C@@H](C)[C@H](OC)CC(=O)[C@](C)(OC(C)=O)C[C@H](OC(=O)/C(C)=C\C)[C@@H]12 | 87.5% | 83.9% |  | 72.4% | 55.9% | 150% | -12.7% (active) | 38.1% | 1.2% (active) | 68.3% | 59% | 115% | 82.3% | 96.8% | 90.1% | 21.4% | 103% | 100% | 5.58% (active) | 41.3%
C=C1C(=O)O[C@@H]2C[C@@H](C)/C=C\C(=O)[C@](C)(OC(C)=O)C[C@H](OC(=O)/C(C)=C\C)[C@@H]12 | -15.9% (active) | 5.52% (active) |  | -88.6% (active) | -61% (active) | 38.8% | -17% (active) | 2.13% (active) | 3.84% (active) | -12.6% (active) | -16.1% (active) | -29.5% (active) | 18.2% | 80.7% | -19.7% (active) | -23.3% (active) | 19.1% | 10.5% | -75.5% (active) | -11.1% (active)
CC(=O)NC(C)(C)C(=O)N[C@@H](C)C(=O)NC(C)(C)C(=O)N[C@@H](C)C(=O)NC(C)(C)C(=O)N[C@@H](C)C(=O)N[C@@H](CCC(N)=O)C(=O)NC(C)(C)C(=O)N[C@H](C(=O)NC(C)(C)C(=O)NCC(=O)N[C@@H](CC(C)C)C(=O)NC(C)(C)C(=O)N1CCC[C@H]1C(=O)N[C@H](C(=O)NC(C)(C)C(=O)NC(C)(C)C(=O)N[C@@H](CCC(N)=O)C(=O)N[C@@H](CCC(N)=O)C(=O)N[C@H](CO)CC1CCCCC1)C(C)C)C(C)C | 5.52% [5 µM] (active) | 52% [5 µM] | 21.2% [5 µM] | 53.1% [5 µM] | 38.8% [5 µM] | 52.3% [5 µM] | 55.6% [5 µM] | 55.1% [5 µM] | 43.6% [5 µM] | -3.49% [5 µM] (active) | 44.2% [5 µM] | 55.1% [5 µM] | 23.8% [5 µM] | 45.1% [5 µM] | 49.3% [5 µM] | 35% [5 µM] | 62.1% [5 µM] | 96.9% [5 µM] | 72.2% [5 µM] | 
CN(C)c1ncc(/C=C2\SC(=S)N(Cc3ccccc3Cl)C2=O)s1 | 86% | 81.7% | 68.7% | 47.7% | 96.7% |  | 77.3% | 82% | 87.8% | 86.3% | 95.8% | 87.9% | 2.09% (active) | 107% | 70.8% | 26.8% | 101% | 90.8% |  | 79.1%
C=C(C)C(=O)O[C@H]1C[C@@]2(C)OC(=CC2=O)[C@H](C)[C@H](O)[C@H]2OC(=O)C(=C)[C@@H]21 | 43.1% | 73.6% | 73.9% | 53.9% |  | 131% | 7.85% (active) | 76.6% | 38.1% | 27.1% | 71.9% | 98.6% | 82.3% | 89.7% | 69.7% | 20.1% | 95.4% | 84.1% | 31.9% | 
CCCCCCCCCC[C@@H](C)[C@@H]1CC(=O)N[C@H]([C@@H](C)O)C(=O)N[C@@H](C)C(=O)N[C@H](C)C(=O)N[C@@H](CCC(N)=O)C(=O)N[C@H](Cc2ccc(O)cc2)C(=O)N[C@@H](C(C)CC)C(=O)O1 (stereo partly specified) | 65.5% | 66.6% | 66.5% | 79.6% | 47.9% | 64.3% | 63.2% | 41.1% | 75% | 35.1% | 51.8% | 92.2% | 30.9% | 66.5% | 76.2% | 48.4% | 89% | 93.6% | 98.3% | 
COc1ccc(OC)c([C@H]2c3[nH]c4ccccc4c3C[C@H]3C(=O)N(CCCCCCC(=O)NO)CC(=O)N23)c1 | 86.6% | 93.1% | 84.9% | 78.5% | 101% | 102% | 46.1% | 63.2% | 36.7% | 60.4% | 73.9% | 100% | 80% | 86.2% | 71.6% | 76.3% | 93.5% | 99.5% |  | 78.4%
CCC(C)[C@H]1OC(=O)[C@H](C(C)C)N(C)C(=O)[C@@H](C(C)C)OC(=O)[C@H](C(C)C)N(C)C(=O)[C@@H](C(C)CC)OC(=O)[C@H](C(C)C)N(C)C1=O (stereo partly specified) | -14.6% (active) | 20.5% | 4.12% (active) | -13.6% (active) | -8.95% (active) | -2.54% (active) | 9.05% (active) | -24.2% (active) | 7.44% (active) | -19.5% (active) | 11.6% | 13.4% | 10.5% | -15.3% (active) | 25.8% | 18.3% | 32.9% | 2.47% (active) |  | 
C#C[C@]1(O)CC[C@H]2[C@@H]3CC=C4c5sc(C6CC6)nc5CC[C@]4(C)[C@H]3CC[C@@]21C | 90% | 80.1% | 86.1% | 68.8% | 124% | 99.9% | 58.7% | 46.8% | 46.5% |  | 88.3% | 85.7% | 107% | 116% | 97.9% | 89.2% | 68.1% | 84.6% |  | 79.6%
O=C1c2c(O)cc(O)cc2O[C@@H](c2ccc(O)cc2)[C@@H]1c1c(O)cc(O)c2c(=O)cc(-c3ccc(O)c(O)c3)oc12 | 117% | 91.9% | 105% | 97.3% |  | 120% | 114% | 121% | 103% | 100% | 101% | 98.6% | 97.8% | 86.5% | 101% |  |  | 95.7% | 85% | 
O=c1c2c(O)cccc2oc2c3c(cc(O)c12)O[C@H]1OC=C[C@@H]31 | 95.5% | 42.8% | 92.6% | 79.3% | 89.5% | 89.1% | 92.7% | 88.5% | 42.6% | 93.7% | 87.8% | 110% | 94.5% | 78.9% | 77.4% | 106% |  | 87.9% | 74.9% | 
CC1OC(O[C@@H]2[C@H](O)C(CO)OC(O[C@H]3COC(O[C@H]4CC[C@]5(C)[C@H]6CC[C@]78OC[C@@]9(CC[C@](C)(C=O)C[C@H]97)C(=O)C[C@@]8(C)[C@]6(C)CC[C@H]5C4(C)C)[C@@H](O)[C@@H]3O)[C@H]2OC2OC[C@@H](O)[C@@H](O)[C@@H]2O)[C@@H](O)[C@@H](O)[C@H]1O (stereo partly specified) | 99.4% | 89.2% |  | 75.2% | 102% | 132% | 80.5% | 63.6% | 8.86% (active) | 101% | 91.9% | 110% | 91.6% | 86.8% | 94.8% | 105% | 103% | 95.2% | 97.1% | 84.8%
COc1ccc(CN2C(=O)/C(=C/c3nc(CO)cs3)SC2=S)cc1 | 98.2% | 100% | 93% | 67% | 65.6% |  | 61.1% | 76.7% | 33.8% | 18.5% | 96.7% | 107% | 107% | 109% | 89.9% | 80.8% | 101% | 97.8% |  | 77%
